NS1 inh: qHTS Assay for Inhibitors of Influenza NS1 Protein Function | Potency, µM (top dose mostly 46.1 µM), without a hit: top-dose activity, positive = more growth | actives 0.4% (n = 270,000); calls by dose curve; further: actives are rising curves; nearly all actives have a fitted effect of over 50% in size
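Compounds were scored for reversing the slow growth caused by influenza A NS1 in S. cerevisiae, measured by optical density at 600 nm. Assay medium contained 2% galactose at pH 6.0; NS1-free yeast of the same strain were the positive control.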
Sm TGR block: qHTS Assay for the Inhibitors of Schistosoma Mansoni Peroxiredoxins; Schistosoma mansoni thioredoxin glutathione reductase (TGR), Q962Y6; purified TGR, DTNB reduction, TNB absorbance 405 nm; Potency, µM (top dose mostly 114 µM), inactives show at the top dose activity change, negative = inhibition, usual class: inhibitors; actives 3% (n = 360,000); AID 485364, 2010; further: on the % scale 0 is the no-effect control and ±100 the full control effect; nearly all actives have a fitted effect of over 60% in size
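TGR 20 nM + NADPH 100 uM (dispensed conc.), cpd preinc 15 min RT; start with NADPH (500 uM addition) then DTNB (15 mM addition). Kinetic TNB absorbance, 405 nm filter. Four-parameter Hill fit across titration.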
AMA1-RON2 inh: qHTS for Inhibitors of AMA1-RON; Towards Development of Antimalarial Drug Lead: Primary Screen | Plasmodium falciparum AMA1 (3D7) - RON2 peptide interaction | AlphaScreen AMA1-biotinylated RON2 peptide binding | Potency, µM (top dose mostly 58.2 µM), inactives show at the top dose activity change, negative = inhibition, usual class: inhibitors | actives 0.2% (n = 360,000);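 further: 0% = vehicle wells and -100% = peptide control; nearly all actives have a fitted effect of over 45% in size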
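AMA1 (3D7) with his tag at 25 nM final met compounds first, then biotinylated RON2 peptide at 25 nM; detection used donor plus acceptor beads, 10 µg/mL apiece, read by AlphaScreen after 30 min at room temperature.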
Pf growth 48h: Primary qHTS for delayed death inhibitors of the malarial parasite plastid, 48 hour incubation; P. falciparum luciferase growth in erythrocytes, 48 h; Potency, µM (titrated, usually from 28.7 µM), without a hit: at the highest dose activity change, negative = inhibition, usual class: inhibitors; actives 5.9% (n = 310,000); further: on the % scale 0 is the no-effect control and ±100 the full control effect
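Luciferase-expressing parasites in RBCs, 2% Hct / 0.1% parasitemia final; RPMI 1640 + 0.5% Albumax; 37 C, 5% CO2, one generation; luminescence read-out, lower signal = inhibition.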
Pf growth 96h: Primary qHTS for delayed death inhibitors of the malarial parasite plastid, 96 hour incubation | P. falciparum luciferase reporter growth, 96 h | Potency, µM (doses to about 28.7 µM), for the others: at the highest dose activity change, negative = inhibition, most hits filed as inhibitors | actives 6.9% (n = 320,000) | AID 504834, 2011; further: on the % scale 0 is the no-effect control and ±100 the full control effect
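Plates of compound plus infected erythrocytes (2% hematocrit, 0.05% parasitemia final) incubate 96 hours, 37 C, 5% CO2. Detection reagent added; reduced luminescence from the parasites' luciferase reporter flags inhibition.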
* = called active by the depositor; ? = inconclusive; nt = not tested or not shown; [ ] = remark or other dose. Sampled rows, rich in hits. Any-hit rate of the full collection: about 11%. Unless noted, the call rests on the fitted dose curve; in most records, active means well fitted curve in the direction sought with a large enough effect; inconclusive means small, poorly fitted or top-dose-only effect, or another doubt; inactive means no such curve, though single readings can be large; an effect the other way counts as inactive or inconclusive. Potency means the concentration at half of the fitted maximal effect.

SMILES	NS1 inh	Sm TGR block	AMA1-RON2 inh	Pf growth 48h	Pf growth 96h
CSCCC(NC(=O)c1cccc([N+](=O)[O-])c1)c1nc2ccccc2[nH]1 (stereo not given)	-19%	-6%	9%	?	?
O=C1C(Cc2ccccc2)Nc2ncnc(N3CCc4ccccc4C3)c2N1Cc1ccc(Cl)cc1 (stereo not given)	nt	-33%	19%	15µM*	6.6µM*
Cc1ccc(OCCn2cc(/C=C(\C#N)C(=O)NCC3CCCO3)c3ccccc32)cc1C (stereo not given)	16%	8%	-8%	?	?
O=C1NC[C@H](CCCCN2C[C@H](Cc3ccccc3)N(CCc3ccccc3)C(=O)C2=O)N(CC2CCCCC2)C1=O	nt	nt	62%	nt	nt
Nc1c(N(Cc2ccco2)C(=O)c2cccc(Cl)c2)c(=O)[nH]c(=O)n1Cc1ccccc1	nt	40µM*	5%	?	?
CCOc1ccccc1/C=N/n1nnnc1N	-20%	-19%	-3%	?	365%
Cc1ccc(Nc2nc(N)nc(CN3CCCCCC3)n2)cc1	-2%	40µM*	-15%	-8%	nt
CC1CCCN(Cc2nc3c(c(=O)n(C)c(=O)n3C)n2Cc2ccc(Cl)cc2Cl)C1 (stereo not given)	nt	-6%	nt	nt	nt
Cc1cccc(N=C2NN=C(c3ccc4c(c3)OCCO4)CS2)c1	-3%	-1%	19%	-83%	-82%
CC1CCN(C(=O)/C(=C/c2ccccc2Cl)c2ccccc2)CC1	-139%	8%	-18%	-66%	?
CC(=O)Cc1nsc(NC(=O)c2ccco2)n1	-2%	45µM*	4%	4%	nt
COc1ccccc1NC(=O)C1CCC(CNc2c(N3CCCCC3)c(=O)c2=O)CC1 (stereo not given)	3%	8%	-7%	34%	0%
O=C(CN1CCCN(Cc2ccc(F)cc2)S1(=O)=O)NCc1ccccc1Cl	nt	-5%	nt	nt	nt
Cc1cccc2cc(C(c3nnnn3C(C)(C)C)N3CCN(C(=O)c4ccco4)CC3)c(=O)[nH]c12 (stereo not given)	-19%	-6%	0%	3.3µM*	-25%
O=C(NCc1ccccc1)NC1CCS(=O)(=O)C1 (stereo not given)	0%	nt	?	9%	12%
Cc1cc(N2CCN(C)CC2)ccc1NC(=O)c1c2c(nc3ccccc13)CCN(Cc1ccccc1)C2	8%	-7%	-14%	?	?
COc1ccc(CN2C(=NC(=O)C3CC3)SC3CS(=O)(=O)CC32)cc1 (stereo not given)	-9%	3%	-8%	-8%	-15%
Cc1ccc(Cl)cc1NC(=O)COC(=O)C1CCCC1	-15%	6%	4%	22%	3%
CCOc1ccc(C2Nc3cccc4cccc(c34)N2)cc1OC	12%	25µM*	-10%	-10%	7%
O=C(O)C1=C[C@@H](c2ccc(Br)cc2)C[C@@H](OCc2ccc(CO)cc2)O1	5%	40µM*	2%	5%	17%
N#Cc1c(NCCCO)nc(-c2ccco2)c2c1CCCC2	10%	6.3µM*	10%	nt	?
Cc1ccc(-c2csc(NC(=O)c3ccco3)n2)cc1C	-69%	1%	-15%	20%	0.59µM*
O=C(/C=C/c1ccc(OC(F)F)cc1)Nc1cccc(S(=O)(=O)NC2=NCCCCC2)c1	2%	0%	2%	-3%	-3%
C(=Cc1c[nH]c2ccccc12)c1nccc2ccccc12	nt	nt	16%	nt	nt
COc1cc(O)c(CC=C(C)C)c(O)c1C(=O)CCc1ccc(O)cc1	-92%	-16%	-12%	9.3µM*	-11%
CC(C)c1ccccc1NC(=O)c1ccccc1NC(=O)C1CCCCC1	-7%	-4%	1%	12µM*	187%
O=C(c1nc2ccc(Cl)cn2c1CN1CCC[C@H]1CO)N1CCc2ccccc2C1	nt	nt	0%	nt	nt
